Measured values taken from PubChem BioAssay AID1851 (National Center for Advancing Translational Sciences (NCATS), 2009).
Among all 16,000 compounds or so, about 2,600 (16%) were called active. Roughly 20% stayed inconclusive and do not appear here. Calls follow the shape of the dose curve; as a rule, active = well fitted curve in the direction sought with a large enough effect; inconclusive = small, poorly fitted or top-dose-only effect, or effect the other way; inactive = no such curve, though single readings can be large or run the other way. Only a sample is shown.

target: Cytochrome P450 2D6 (Homo sapiens) (UniProt P10635); test: Cytochrome panel assay with activity outcomes; conditions: recombinant CYP, pro-luciferin dealkylation, luminescence, p450-cyp2d6; series mostly up to 57.1 µM; activity, negative = inhibition: at the top concentration
% is scaled to controls: 0 for no effect and ±100 for the full control effect.

Sequence of Cytochrome P450 2D6 (Homo sapiens) (P10635 whole entry, looked up): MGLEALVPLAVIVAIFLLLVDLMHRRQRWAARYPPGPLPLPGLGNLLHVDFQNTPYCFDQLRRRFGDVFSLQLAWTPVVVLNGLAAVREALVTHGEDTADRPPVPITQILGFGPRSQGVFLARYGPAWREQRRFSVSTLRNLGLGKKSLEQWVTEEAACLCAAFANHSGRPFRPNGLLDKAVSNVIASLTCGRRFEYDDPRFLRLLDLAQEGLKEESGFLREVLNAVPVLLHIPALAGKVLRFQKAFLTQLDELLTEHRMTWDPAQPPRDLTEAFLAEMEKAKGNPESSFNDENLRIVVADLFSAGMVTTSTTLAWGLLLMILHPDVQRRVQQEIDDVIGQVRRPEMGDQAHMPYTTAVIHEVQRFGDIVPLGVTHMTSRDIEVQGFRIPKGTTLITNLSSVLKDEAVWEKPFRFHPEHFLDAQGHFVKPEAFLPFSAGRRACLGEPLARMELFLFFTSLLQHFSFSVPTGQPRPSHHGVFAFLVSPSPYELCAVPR

| Structure (SMILES) | activity, negative = inhibition | AC50 |
| --- | --- | --- |
| C[C@@]12CC[C@@H]3c4ccc(O)cc4CC[C@H]3[C@H]1CC[C@H]2O | -4.58% [at 25.6 µM] (inactive) |  |
| N#Cc1c[nH]n2c(=O)c3c(nc12)CCCC3 | -1.42% (inactive) |  |
| Cc1cccc(CNc2cc(-c3ccc(C(=O)N(C)C)cc3)ncn2)c1 | -3% (inactive) |  |
| O=CN1CCN(C[C@H](O)CN2CCCCC2)CC1 | 9.19% [at 11.4 µM] (inactive) |  |
| CCOc1c2ccc(C(=O)NCCc3cccs3)cc2nn1CC |  | 2.24 µM (active) |
| COc1cc(/C=C/C(=O)O)cc(S(=O)(=O)NCCCO)c1OC | -3.23% (inactive) |  |
| C=CC1=C(C)C2=Cc3c(C=C)c(C)c4[n]3[Sn+2][n]3c(c(C)c(CCC(=O)O)c3=CC3=NC(=C4)C(C)=C3CCC(=O)O)=CC1=N2 |  | 1.26 µM (active) |
| Nc1nc2c(nc(Br)n2[C@@H]2O[C@H]3COP(=O)(O)O[C@@H]3[C@H]2O)c(=O)[nH]1 | -1.47% (inactive) |  |
| O=C1CCCC=C1[C@@H](O)C1CCCCC1 | 11.1% [at 11.4 µM] (inactive) |  |
| CN(C)C(=O)CN(c1ccc2c(c1)OCO2)S(C)(=O)=O | -17.5% (inactive) |  |
| COc1ccc(/C=N/NC(=O)CCc2ccccc2)cc1O | -15.1% (inactive) |  |
| CS(=O)(=O)Nc1cccc(-c2ccc3ncnc(NCc4cccs4)c3c2)c1 |  | 20 µM (active) |
| COc1ccc(OC)c(CNC(=O)CCNC(=O)Cn2ccc3ccccc3c2=O)c1 | 1.01% (inactive) |  |
| Nc1ccccc1C(=O)/C=C\c1ccc2c(c1)OCO2 |  | 3.16 µM (active) |
| CCCSc1nnc(CSc2nc3nc(C)cc(C)n3n2)o1 | -9.07% (inactive) |  |
| COc1cc(NC(=O)C2CCN(S(=O)(=O)c3cccc4nonc34)CC2)cc(OC)c1 |  | 0.562 µM (active) |
| Cc1ccc(NC(=O)Nc2ncccc2C)cc1 | -25.7% (inactive) |  |
| O=C(CSc1nc2ccccc2c(=O)n1NC(=O)c1ccccc1)c1ccc(Cl)cc1 | 1.17% (inactive) |  |
| Cc1cc(C(=O)OCC(=O)NCCCN2CCCC2=O)c2ccccc2n1 | 3.93% (inactive) |  |
| CC(=O)Nc1ccc([N+](=O)[O-])cn1 | 21.1% (inactive) |  |
| CC(CCc1ccccc1)NC(=O)C(=O)NCCO (stereo unspecified) | 22.2% (inactive) |  |
| Cn1c2ccccc2c2cc(C(=O)N3CCOCC3)sc21 | -56.6% (inactive) |  |
| CN1CCN(CCCNC(=O)C2CCN(c3nnc(-n4cccc4)s3)CC2)CC1 | -2.02% (inactive) |  |
| COc1ccc(NC(=O)C(c2ccc(OC)cc2)N(C)C(=O)CNC(C)=O)cc1 (stereo unspecified) | 10.3% (inactive) |  |
| NS(=O)(=O)c1ccc(CCNC(=O)C2CCCN2C(=O)OCc2ccccc2)cc1 (stereo unspecified) | -16.8% (inactive) |  |
| C=CCNC(=S)Nc1ccc2nc(C)c(C)nc2c1 | -21.9% (inactive) |  |

| Structure (SMILES) | activity, negative = inhibition | AC50 |
| --- | --- | --- |
| COCCn1c(=O)cnc2cnc(Nc3cccc(OC)c3)nc21 | -5.08% (inactive) |  |
| CCNc1ncc2ncc(=O)n(Cc3cccs3)c2n1 |  | 12.6 µM (active) |
| CCCNC(=O)OC[C@@H]1O[C@H](CCO/N=C(\C)CCN2CCc3nc(CC)c(CC)cc3C2)C=C[C@@H]1Oc1ccc(OC)cc1 | -13.6% [at 11.4 µM] (inactive) |  |
| [N-]=[N+]=NC[C@@H]1O[C@@H](n2cnc3c(N)ncnc32)[C@@H]2O[C@@H]21 | 3.12% [at 11.4 µM] (inactive) |  |
| CC(=O)NCCNc1ncncc1-c1ccccc1C | -17.1% (inactive) |  |
| COc1ccc(OCCNS(=O)(=O)c2ccc3oc4ccccc4c3c2)cc1 | -2.58% (inactive) |  |
| CCCn1c(/C=C/c2ccccc2)nc2ccccc21 |  | 8.91 µM (active) |
| COc1ccc(NC(=S)Nc2ccccc2)cc1 | -11.8% [at 11.4 µM] (inactive) |  |
| O=C(Cc1ccccc1)NCCSCc1ccc(Cl)cc1 |  | 3.16 µM (active) |
| CCC(=O)Nc1cc2c(cc1C(=O)c1ccccc1)OCCO2 | -0.416% (inactive) |  |
| CCNc1nnc(-c2ccncc2)s1 | -6.69% (inactive) |  |
| Cc1cnc(CNc2ncncc2-c2cccc(C#N)c2)cn1 | -10.4% (inactive) |  |
| Cc1c(/C=N/NC(=O)c2ccc3c(c2)OCO3)cnn1C | -7.96% (inactive) |  |
| Cc1ccc(NC(=O)C(C)N2C(=O)C3C4CC(C(Br)C4Br)C3C2=O)cc1 (stereo unspecified) | -6.68% (inactive) |  |
| N#C/C(=C\c1ccc(O)c(O)c1)C(=O)NCc1ccccc1 | -5.88% (inactive) |  |
| CCCN1C(=O)/C(=C/c2ccc(C)s2)SC1=Nc1ccc(OC)cc1 | -20.9% (inactive) |  |
| COc1cccc2cc(C(=O)CC3(O)C(=O)N(Cc4ccccc4)c4ccccc43)c(=O)oc12 (stereo unspecified) | -12.8% (inactive) |  |
| CC(=O)c1sc(N)c(C(=O)OC(C)C)c1C | -2.55% (inactive) |  |
| CC(=O)N1CCC2(CC1)CN(c1ccccn1)C2 | -17.2% (inactive) |  |
| CC(C)(C)c1ccc(OCC(=O)NNC(=O)CCc2ccccc2)cc1 | -16.1% (inactive) |  |
| CCOC(=O)C1=C(O)/C(=C/c2cc(OC)c(OC)c(OC)c2)N=C1C | -6.74% (inactive) |  |
| CC1(C)CCC=[N+]1[O-] | 2.61% (inactive) |  |
| Cc1ccc(N(Cc2ccccc2)Cc2ccccc2)cc1 | 0.619% [at 11.4 µM] (inactive) |  |
| Cc1ccccc1NC(=S)NC(=O)c1cc(-c2ccccc2)nc2ccccc12 | -15.6% (inactive) |  |
| COc1ccc(S(=O)(=O)N2CCCN(CC(=O)Nc3ccc(OC)c(Cl)c3)CC2)cc1 |  | 11.2 µM (active) |
| CCCn1cnc2c(SCC(=O)O)nc(N)nc21 | 7.62% [at 11.4 µM] (inactive) |  |

| Structure (SMILES) | activity, negative = inhibition | AC50 |
| --- | --- | --- |
| CCOC(=O)c1c(-c2ccc(OC)cc2)csc1NC(=O)CCN1C(=O)c2ccccc2C1=O | -4.29% (inactive) |  |
| CC1(C)[C@@H]2CC[C@]1(C)[C@@H](OC(=O)CSC#N)C2 | -15% [at 11.4 µM] (inactive) |  |
| O=C(NN1C(=O)c2ccccc2C1=O)C1CCCCC1 | -6.28% (inactive) |  |
| Cc1cc(N(CN2CCCC2=O)C(=O)c2ccc(F)cc2)no1 | 4.83% (inactive) |  |
| COC(=O)Nc1ccc2[nH]cc(CCNC(C)=O)c2c1 | -11.2% (inactive) |  |
| COc1cccc(-c2cc(NCCc3c[nH]c4ccc(OC)cc34)ncn2)c1 |  | 15.8 µM (active) |
| C[C@]1(C2CCCC2)Cc2cc(OCC(=O)O)c(Cl)c(Cl)c2C1=O | 6.24% (inactive) |  |
| FC(F)(F)c1nc(-c2ccncc2)ncc1-c1nnnn1-c1ccccc1 | -16.8% (inactive) |  |
| O=C(NC(=S)NNC(=O)c1cccs1)c1ccco1 | -0.979% (inactive) |  |
| COc1ccc(/C=C(/NC(C)=O)C(=O)O)cc1 | -28.3% (inactive) |  |
| C=CCn1c(C(C)NC(=O)c2ccccc2)n[nH]c1=S (stereo unspecified) | -13.1% (inactive) |  |
| Cc1cc(C(=O)CSc2nnc(-c3ccccc3)o2)c(C)n1CC1COc2ccccc2O1 (stereo unspecified) | -27.4% (inactive) |  |
| O=C(NNC(=S)NCc1ccco1)c1ccc(Cl)s1 | -15.8% (inactive) |  |
| O=C1CCCC=C1[C@H](CCc1ccccc1)OC(=O)c1ccc(Br)cc1 | -4.24% [at 11.4 µM] (inactive) |  |
| Oc1ccc2ccccc2c1CN(Cc1c(O)ccc2ccccc12)C1CCCCC1 |  | 0.631 µM (active) |
| COc1ccc(NC(=O)CSc2nnc(C3CC3)n2N)cc1 | -7.25% (inactive) |  |
| COC(=O)C1C(=O)C2=C(CC1C)NC(=O)CC2c1cccc(C)c1 (stereo unspecified) | 0.378% (inactive) |  |
| COc1ccc(Oc2nc(C)cc(C)c2S(=O)(=O)c2ccc(C)cc2)cc1 | -5.88% (inactive) |  |
| Cc1nc(NC(=O)c2ccccc2)sc1-c1csc(Nc2ccc(F)cc2)n1 | -28.9% (inactive) |  |
| N#C/C(=C\c1ccc(O)c(O)c1)C(=O)NCCCc1ccccc1 |  | 31.6 µM (active) |
| Cc1cc(C)c(C#N)c(Oc2ccccc2)n1 | -8.33% (inactive) |  |
| CC(C)C(NS(=O)(=O)c1cccs1)C(=O)NCCN1CCN(c2ccccc2)CC1 (stereo unspecified) |  | 14.1 µM (active) |
| COCCNC(=O)c1cn(Cc2c(F)cccc2Cl)nn1 | 11.7% (inactive) |  |
| CC1=C(C(=O)OCc2ccccc2)C(c2cccnc2)c2c(n(C)c(=O)n(C)c2=O)N1 (stereo unspecified) | -24.1% (inactive) |  |
| CC(C)(C)c1ccc(C(=O)NC(Cc2ccccc2)C(=O)O)cc1 (stereo unspecified) | 28.5% (inactive) |  |
| CCN(CCCNC(=O)C1CCN(S(=O)(=O)CC)CC1)c1cccc(C)c1 |  | 25.1 µM (active) |

| Structure (SMILES) | activity, negative = inhibition | AC50 |
| --- | --- | --- |
| COc1ccccc1C(=O)NN1C(=O)C2C3C=CC(O3)C2C1=O (stereo unspecified) | 3.94% (inactive) |  |
| Oc1ccc([C@@H]2CNCc3sccc32)cc1O | -12.1% (inactive) |  |
| O=[N+]([O-])c1ccc(Nc2nc(N/N=C\c3ccc4c(c3)OCO4)nc(N3CCCCC3)n2)cc1 | 8.9% (inactive) |  |
| CC(C)CN1CC2(CCN(C(=O)c3cccc(F)c3)CC2)C1 | 7.2% (inactive) |  |
| O=C(Nc1ccc2ncccc2c1)Nc1ccc2ncccc2c1 | -10.5% [at 11.4 µM] (inactive) |  |
| Cc1cc(C2(c3cc(C)c(O)c(C(=O)O)c3)OS(=O)(=O)c3ccccc32)cc(C(=O)O)c1O | 5.11% [at 11.4 µM] (inactive) |  |
| CCCCc1ccc(-c2csc(/C(C#N)=C/c3ccc(C)o3)n2)cc1 | -2.34% (inactive) |  |
| COCCCNC(=O)c1c(NC(=O)c2cccs2)sc2c1CCCC2 | -17.3% (inactive) |  |
| Cc1ccc(-c2nn(-c3ccccc3)cc2CSC(=N)N)cc1 |  | 0.251 µM (active) |
| O=C(O)[C@@H](O)[C@@H](O)[C@H](O)[C@H](O)CO | 0.284% [at 11.4 µM] (inactive) |  |
| Cc1ccccc1-c1ccc2ncnc(N3CCNCC3)c2c1 | -9.34% (inactive) |  |
| COCCNC(=O)Cn1cnc2ccc(S(=O)(=O)N3CCC(C)CC3)cc2c1=O | 30.8% (inactive) |  |
| CC(=O)N1CCC2(CC1)CCN(C(c1ccccc1)c1ccccc1)CC2 |  | 7.94 µM (active) |
| Cn1c(=O)c(-c2ccccc2)nc2cncnc21 | 0.107% (inactive) |  |
| COc1ccc(-n2c(=O)c(C)nc3cnc(N4CCOCC4)nc32)cc1 | -1.02% (inactive) |  |
| COc1ccc(C2=NOC(C(=O)Nc3ccc(C(C)=O)cc3)C2)cc1OC (stereo unspecified) | -2.71% (inactive) |  |
| CCCN1CNC(=S)N(c2cccc(C)c2C)C1 | -4.4% (inactive) |  |
| O=C(Cn1nnc(-c2ccccc2)n1)OCc1ccccc1 | -13.4% (inactive) |  |
| CCC(C)NC(=O)c1cnn2c(C)c3c(nc12)CCCC3 (stereo unspecified) | -19.4% (inactive) |  |
| COC(=O)COc1ccsc1C(=O)OC | 16.8% (inactive) |  |
| CCCCOc1ccccc1N | -4.34% (inactive) |  |
| COc1ccc(CNc2ccnc(-c3ccc(N(C)C)cc3)n2)c(OC)c1 |  | 12.6 µM (active) |
| CO/N=C\[C@@H](NS(=O)(=O)c1ccc(C)cc1)[C@H](C)/C=C\CC(=O)OC | -13.5% [at 11.4 µM] (inactive) |  |
